From PubChem BioAssay (NCATS)
“And” between values parts separate entries of the source, which are not always exact repeats. Equal entries are not always repeated. Inconclusive results are not listed. A number with no mark means an inactive call. The source made the active and inactive calls. The call rests on the fitted dose curve; in most records, active means well fitted inhibition curve with a large enough effect; inconclusive means small, poorly fitted or top-dose-only effect; inactive means flat fitted curve, though single readings scatter.

Tests used:
HaCat [1] = assay: Cytotoxic Profiling of Annotated Libraries Using Quantitative High-Throughput Screening (AID 1296008); conditions: Five cell lines viability, CellTiter-Glo ATP luminescence, 48-72 h; max response: active compounds read low; further: potency means the concentration at half of the fitted maximal effect; on max response: on the % scale 0 is the no-effect control and ±100 the full control effect
How it was run: (§1)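 Cells exposed to compounds for 48 or 72 hr at 37 degrees Celsius. Viability read as ATP-coupled luminescence with CellTiter-Glo after 10 min at room temperature.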

HACAT [2] = assay: qHTS assay to identify novel small-molecules to repurpose for Merkel cell carcinoma treatment (AID 1296009); conditions: MCC and control cell lines, CellTiter-Glo viability, 72 h; at 44.8 µM (top of the series) unless noted
How it was run: (§2)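 Cells were incubated with compound for 72 hr at 37 degree celsius before CellTiter-Glo addition. Luminescence was normalized with no-cell wells as full cytotoxicity and DMSO as baseline.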

KB-3-1 = assay: Cytotoxic Profiling of Annotated Libraries Using Quantitative High-Throughput Screening (AID 1296008); conditions: Five cell lines viability, CellTiter-Glo ATP luminescence, 48-72 h; max response: active compounds read low; further: potency means the concentration at half of the fitted maximal effect; on max response: on the % scale 0 is the no-effect control and ±100 the full control effect
How it was run: as §1

NIH3T3 = assay: as above; conditions: Five cell lines viability, CellTiter-Glo ATP luminescence, 48-72 h; max response: active compounds read low
How it was run: as §1

HEK293 = assay: as above; conditions: Five cell lines viability, CellTiter-Glo ATP luminescence, 48-72 h; max response: active compounds read low
How it was run: as §1

HEK293T = assay: qHTS assay to identify novel small-molecules to repurpose for Merkel cell carcinoma treatment (AID 1296009); conditions: MCC and control cell lines, CellTiter-Glo viability, 72 h; at 44.8 µM (top of the series) unless noted
How it was run: as §2

W2 = assay: qHTS profiling for inhibitors of Plasmodium falciparum proliferation (AID 504749); further: potency means the concentration at half of the fitted maximal effect; conditions: P. falciparum in erythrocytes, SYBR Green DNA, 72 h; series mostly up to 28.7 µM
How it was run: (§3)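 Readout was DNA-dye fluorescence from lysed cultures, ex 485/em 535 nm. Parasitized red cells had grown 72 h with compound; data scaled between 0.29 uM artemisinin and DMSO wells and corrected using vehicle-only plates.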

N140 = assay: as above; conditions: P. falciparum in erythrocytes, SYBR Green DNA, 72 h; series mostly up to 28.7 µM
How it was run: as §3

P93_24 = assay: as above; conditions: P. falciparum in erythrocytes, SYBR Green DNA, 72 h; series mostly up to 28.7 µM
How it was run: as §3

P94_40 = assay: as above; conditions: P. falciparum in erythrocytes, SYBR Green DNA, 72 h; series mostly up to 28.7 µM
How it was run: as §3

PAD = assay: as above; conditions: P. falciparum in erythrocytes, SYBR Green DNA, 72 h; series mostly up to 28.7 µM
How it was run: as §3

PC26 = assay: as above; conditions: P. falciparum in erythrocytes, SYBR Green DNA, 72 h; series mostly up to 28.7 µM
How it was run: as §3

PC49 = assay: as above; conditions: P. falciparum in erythrocytes, SYBR Green DNA, 72 h; series mostly up to 28.7 µM
How it was run: as §3

SC27B = assay: as above; conditions: P. falciparum in erythrocytes, SYBR Green DNA, 72 h; series mostly up to 28.7 µM
How it was run: as §3

TAB109 = assay: as above; conditions: P. falciparum in erythrocytes, SYBR Green DNA, 72 h; series mostly up to 28.7 µM
How it was run: as §3

TAB113 = assay: as above; conditions: P. falciparum in erythrocytes, SYBR Green DNA, 72 h; series mostly up to 28.7 µM
How it was run: as §3

TAB165 = assay: as above; conditions: P. falciparum in erythrocytes, SYBR Green DNA, 72 h; series mostly up to 28.7 µM
How it was run: as §3
Further: nearly all actives have a fitted effect of over 60% in size.

`OC(c1cc(C(F)(F)F)nc2c(C(F)(F)F)cccc12)C1CCCCN1` (stereo not given) was tested, and the outcome (HaCat [1]) was “inactive” and the outcome (HACAT [2]) was “inactive”.
In the case of `CO[C@H]1O[C@@H]2O[C@@]3(C)CC[C@@H]4[C@@H](C)CC[C@@H]([C@H]1C)[C@@]24OO3`, the max response (HaCat [1]) is reported as -9.33%, the outcome (KB-3-1) is reported as “inactive” and the outcome (NIH3T3) is reported as “inactive”.
With `Nc1ccn([C@@H]2O[C@H](CO)[C@@H](O)[C@H]2O)c(=O)n1` the max response (HEK293) was -76.5%, the Potency (HaCat [1]) was 29.6 µM (active) and the Potency (NIH3T3) was 0.526 µM (active).
With `CON(C)C(=O)N1N=C(c2cc(F)ccc2F)S[C@]1(CCCN)c1ccccc1` the max response (HaCat [1]) was -26.8%, the Potency (KB-3-1) was 0.0008 µM (active) and the max response (NIH3T3) was -18.9%.
With `Cc1[nH]c(C=C2C(=O)Nc3ccc(S(=O)(=O)N(C)c4cccc(Cl)c4)cc32)c(C)c1C(=O)N1CCN(C)CC1` the Potency (HEK293) was 5.26 µM (active), the max response (HaCat [1]) was -0.347% and the Potency (NIH3T3) was 9.35 µM (active).
`CN(C)CCCNC(=O)c1ccc(-c2cc(O)c3ncccc3c2)cc1` gave a max response (HaCat [1]) of -4.67% and a max response (NIH3T3) of -2.36%.
For `CNC(=O)[C@H](Cc1ccccc1)NC(=O)[C@H](CC(C)C)[C@H](CSc1cccs1)C(=O)NO`, the Potency (HaCat [1]) was 13.2 µM (active), the max response (KB-3-1) was 2.61% and the max response (NIH3T3) was 0.205%.
For `Cc1ccc(NC(=O)c2cccc(N(C)C)c2)cc1NC(=O)c1ccc(O)cc1`, the outcome (HaCat [1]) was “inactive”, the max response (KB-3-1) was 5.76% and the max response (NIH3T3) was 3.99%. For the same molecule, the outcome (HACAT [2]) was “inactive”.
With `CC(C)C[C@H](NC(=O)c1cc2ccccc2s1)C(=O)N1CCN(C(=O)[C@H](CO)NS(=O)(=O)c2ccc(Cl)cc2Cl)CC1` the Potency (HEK293) was 18.7 µM (active), the max response (HaCat [1]) was -15.5% and the max response (NIH3T3) was -5.73%.
In the case of `CC(C)(F)C[C@H](N[C@@H](c1ccc(-c2ccc(S(C)(=O)=O)cc2)cc1)C(F)(F)F)C(=O)NC1(C#N)CC1`, the outcome (HaCat [1]) is reported as “inactive”, the max response (KB-3-1) is reported as 7.07% and the max response (NIH3T3) is reported as -18%. The outcome (HACAT [2]) was “inactive”.
In the case of `C[C@@H]1[C@H](C)CC[C@]2(C(=O)O)CC[C@]3(C)C(=CC[C@@H]4[C@@]5(C)CC[C@H](O)C(C)(C)[C@H]5CC[C@]43C)[C@@H]12`, the outcome (HACAT [2]) is reported as “inactive [at 92 µM]” and the outcome (HEK293T) is reported as “inactive [at 92 µM]”.
Molecule `COc1cc2c(cc1Cc1cccc(Cl)c1F)c(=O)c(C(=O)O)cn2[C@H](CO)C(C)C` has a max response (HaCat [1]) of -24.6%.
Molecule `O=C1CN2Cc3c(ccc(Cl)c3Cl)N=C2N1` has a max response (HaCat [1]) of -28.5%.
`CN1C(=O)C[C@H](C(=O)N[C@@H](Cc2cnc[nH]2)C(=O)N2CCC[C@@H]2C(N)=O)NC1=O` was tested, and the max response (HaCat [1]) was -3.47%, the outcome (KB-3-1) was “inactive” and the outcome (NIH3T3) was “inactive”.
For `CCCCc1ccc(NS(=O)(=O)c2ccc(C)c(C(=O)N3CCN(c4cccc(C)c4C)CC3)c2)cc1`, the max response (HaCat [1]) was -17%.
`CN1CCC[C@H]1CCO[C@](C)(c1ccccc1)c1ccc(Cl)cc1` was tested, and the outcome (HaCat [1]) was “inactive”, the max response (KB-3-1) was -5.55% and the max response (NIH3T3) was -18.8%. The outcome (HACAT [2]) was “inactive”.
For `COc1ccc2nc3cc(Cl)ccc3c(Nc3cc(CN4CCCC4)c(O)c(CN4CCCC4)c3)c2n1`, the outcome (HaCat [1]) was “inactive”, the max response (NIH3T3) was -1.17% and the outcome (HACAT [2]) was “inactive”.
`CN(C)S(=O)(=O)c1ccc2c(c1)C(=Cc1cc3c([nH]1)CCCC3)C(=O)N2` was tested, and the max response (KB-3-1) was -0.966%.
In the case of `O=S(=O)(NCCNCC=Cc1ccc(Br)cc1)c1cccc2cnccc12`, the Potency (HEK293) is reported as 7.43 µM (active), the max response (HaCat [1]) is reported as -0.249% and the max response (NIH3T3) is reported as -13.9%.
Work on `Cc1ccccc1C(=O)c1ccc(Nc2ccc(Br)cc2N)cc1Cl` yielded a max response (HaCat [1]) of -2.01% and a max response (NIH3T3) of -21.7%.
With `CC[C@H](C)n1cc(C)c2c(C(=O)NCc3c(C)cc(C)[nH]c3=O)cc(-c3ccc(N4CCNCC4)nc3)cc21` the outcome (HaCat [1]) was “inactive”, the outcome (NIH3T3) was “inactive” and the outcome (HACAT [2]) was “inactive”.
In the case of `O=C(C=Cc1ccc(O)cc1)c1ccc(O)cc1O`, the outcome (HaCat [1]) is reported as “inactive”, the max response (NIH3T3) is reported as -8.95% and the outcome (HACAT [2]) is reported as “inactive”.
`CCN(CC)CCCCNc1nc2cc(Cl)c(Cl)cc2nc1-c1ccc(-c2cccs2)s1` was tested, and the Potency (HEK293) was 29.6 µM (active) and the Potency (KB-3-1) was 13.2 µM (active).
Molecule `COc1ccc2cc1Oc1ccc(cc1)C[C@H]1c3cc(c(OC)cc3CCN1C)Oc1c(OC)c(OC)cc3c1[C@H](C2)N(C)CC3` has a max response (NIH3T3) of -30.2%.
For `CCc1cc(-c2n[nH]c(C)c2-c2ccc3c(c2)OCCO3)c(O)cc1O`, the Potency (HEK293) was 11.8 µM (active), the Potency (HaCat [1]) was 7.43 µM (active) and the Potency (NIH3T3) was 8.33 µM (active).
`CN(C)CC[C@H](CSc1ccccc1)Nc1ccc(S(=O)(=O)NC(=O)c2ccc(N3CCN(Cc4ccccc4-c4ccc(Cl)cc4)CC3)cc2)cc1[N+](=O)[O-]` was tested, and the Potency (HaCat [1]) was 18.7 µM (active) and the max response (KB-3-1) was 2.51%.
With `CCC[C@H](Nc1nc(-c2ccc(NC(=O)NCC)c(OC)c2)ncc1C)c1cccnc1` the max response (HEK293) was -101%, the Potency (KB-3-1) was 0.0047 µM (active) and the max response (NIH3T3) was -76.8%.
In the case of `O=C(Nc1ncc(SCCN2CCCC2)s1)[C@]1(c2ccc(S(=O)(=O)C3CC3)cc2)C[C@@H]1C1CCCCC1`, the Potency (HEK293) is reported as 16.6 µM (active) and the Potency (NIH3T3) is reported as 23.5 µM (active).
In the case of `NC(=O)c1noc([C@H](CCCC2CCCCC2)CC(=O)NO)n1`, the Potency (HEK293) is reported as 11.8 µM (active), the max response (KB-3-1) is reported as -19.6% and 9.75% and the Potency (NIH3T3) is reported as 18.7 µM (active) and 16.4 µM (active).
`O=C(Nc1ccc(OC(F)(F)F)cc1)c1sccc1NCc1ccnc2ccccc12` was tested, and the Potency (HEK293) was 8.33 µM (active) and 20.6 µM (active), the outcome (HaCat [1]) was “inactive” and the outcome (HACAT [2]) was “inactive”.
`O=C(O)c1ccc(O)c2ncc(N3CCOCC3)cc12` was tested, and the outcome (HaCat [1]) was “inactive”, the max response (KB-3-1) was 3.25% and the outcome (HACAT [2]) was “inactive”.
`Fc1ccc(C(c2ccc(F)cc2)N2CCN(CC=Cc3ccccc3)CC2)cc1` was tested, and the Potency (W2) was 8.49 µM (active).
With `COc1ccc(-c2oc3c(CC=C(C)C)c(O)cc(O)c3c(=O)c2O)cc1` the outcome (HaCat [1]) was “inactive”, the max response (KB-3-1) was 6.49% and the outcome (NIH3T3) was “inactive”. The outcome (HACAT [2]) was “inactive”.
For `COc1c(C)c2c(c(O)c1CC=C(C)CCC(=O)O)C(=O)OC2`, the max response (HaCat [1]) was -8.02% and the Potency (NIH3T3) was 3.72 µM (active).
In the case of `CN[C@H]1[C@@H](O[C@@H]2[C@H](O[C@@H]3[C@@H](O)[C@@H](O)[C@@H](N=C(N)N)[C@@H](O)[C@@H]3N=C(N)N)O[C@H](C)[C@@]2(O)C=O)O[C@@H](CO)[C@@H](O)[C@H]1O`, the outcome (KB-3-1) is reported as “inactive”.
With `CC(C)c1c(C(=O)Nc2ccccc2)c(-c2ccccc2)c(-c2ccc(F)cc2)n1CC[C@H](O)C[C@@H](O)CC(=O)O` the Potency (HaCat [1]) was 20.9 µM (active) and the max response (NIH3T3) was -10.9%.
With `Clc1ccc(COC(Cn2ccnc2)c2ccc(Cl)cc2Cl)c(Cl)c1` (stereo not given) the Potency (N140) was 2.24 µM (active), the Potency (P93_24) was 1.41 µM (active) and the Potency (P94_40) was 2.82 µM (active). For the same molecule, the Potency (PAD) was 3.55 µM (active), the Potency (PC26) was 2.56 µM (active) and the outcome (PC49) was “inactive”. For the same molecule, the Potency (SC27B) was 2.82 µM (active), the Potency (TAB109) was 3.98 µM (active) and the Potency (TAB113) was 3.16 µM (active). The Potency (TAB165) was 1 µM (active) and the Potency (W2) was 2.28 µM (active).
